The text below walks through data of the supplement of paper PMC11732987, “Enantioselective OTUD7B fragment discovery through chemoproteomics screening and high-throughput optimisation” (Communications Chemistry, 2025).

UniProt O94966, sequence (O94966 whole entry): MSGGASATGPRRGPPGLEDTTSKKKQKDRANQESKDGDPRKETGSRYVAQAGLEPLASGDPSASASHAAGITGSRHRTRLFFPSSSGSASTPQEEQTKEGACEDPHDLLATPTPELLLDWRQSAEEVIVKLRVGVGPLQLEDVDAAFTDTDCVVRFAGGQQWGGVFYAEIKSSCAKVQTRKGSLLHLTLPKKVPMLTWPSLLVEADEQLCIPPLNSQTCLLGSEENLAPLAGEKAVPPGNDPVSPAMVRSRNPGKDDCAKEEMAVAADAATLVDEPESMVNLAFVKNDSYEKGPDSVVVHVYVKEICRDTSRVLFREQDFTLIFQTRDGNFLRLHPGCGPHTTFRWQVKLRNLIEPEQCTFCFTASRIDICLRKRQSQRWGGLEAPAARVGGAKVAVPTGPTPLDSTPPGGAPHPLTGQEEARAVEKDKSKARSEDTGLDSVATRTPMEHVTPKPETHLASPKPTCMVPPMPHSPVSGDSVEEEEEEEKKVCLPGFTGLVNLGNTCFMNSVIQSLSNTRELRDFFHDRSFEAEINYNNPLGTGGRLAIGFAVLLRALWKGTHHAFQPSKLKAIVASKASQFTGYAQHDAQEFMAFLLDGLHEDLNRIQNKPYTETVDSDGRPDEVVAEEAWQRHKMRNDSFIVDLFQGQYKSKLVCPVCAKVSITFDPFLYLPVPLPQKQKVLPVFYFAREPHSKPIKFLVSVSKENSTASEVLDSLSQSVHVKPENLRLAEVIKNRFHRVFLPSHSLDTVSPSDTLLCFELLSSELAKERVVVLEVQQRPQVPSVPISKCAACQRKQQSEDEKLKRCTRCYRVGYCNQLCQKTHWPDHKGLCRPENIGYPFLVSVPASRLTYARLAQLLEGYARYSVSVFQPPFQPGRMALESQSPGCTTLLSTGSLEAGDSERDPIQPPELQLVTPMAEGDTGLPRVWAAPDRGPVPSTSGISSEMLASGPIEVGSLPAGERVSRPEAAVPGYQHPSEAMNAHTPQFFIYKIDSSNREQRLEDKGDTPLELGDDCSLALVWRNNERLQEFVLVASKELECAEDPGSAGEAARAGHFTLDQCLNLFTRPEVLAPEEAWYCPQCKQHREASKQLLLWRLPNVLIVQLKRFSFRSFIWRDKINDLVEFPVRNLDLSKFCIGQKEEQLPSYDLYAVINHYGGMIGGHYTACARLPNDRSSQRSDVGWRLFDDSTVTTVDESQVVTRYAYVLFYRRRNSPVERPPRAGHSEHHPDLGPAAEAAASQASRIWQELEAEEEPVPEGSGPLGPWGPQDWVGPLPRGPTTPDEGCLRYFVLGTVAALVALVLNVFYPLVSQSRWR
UniProt Q9UHP3, sequence (Q9UHP3 whole entry): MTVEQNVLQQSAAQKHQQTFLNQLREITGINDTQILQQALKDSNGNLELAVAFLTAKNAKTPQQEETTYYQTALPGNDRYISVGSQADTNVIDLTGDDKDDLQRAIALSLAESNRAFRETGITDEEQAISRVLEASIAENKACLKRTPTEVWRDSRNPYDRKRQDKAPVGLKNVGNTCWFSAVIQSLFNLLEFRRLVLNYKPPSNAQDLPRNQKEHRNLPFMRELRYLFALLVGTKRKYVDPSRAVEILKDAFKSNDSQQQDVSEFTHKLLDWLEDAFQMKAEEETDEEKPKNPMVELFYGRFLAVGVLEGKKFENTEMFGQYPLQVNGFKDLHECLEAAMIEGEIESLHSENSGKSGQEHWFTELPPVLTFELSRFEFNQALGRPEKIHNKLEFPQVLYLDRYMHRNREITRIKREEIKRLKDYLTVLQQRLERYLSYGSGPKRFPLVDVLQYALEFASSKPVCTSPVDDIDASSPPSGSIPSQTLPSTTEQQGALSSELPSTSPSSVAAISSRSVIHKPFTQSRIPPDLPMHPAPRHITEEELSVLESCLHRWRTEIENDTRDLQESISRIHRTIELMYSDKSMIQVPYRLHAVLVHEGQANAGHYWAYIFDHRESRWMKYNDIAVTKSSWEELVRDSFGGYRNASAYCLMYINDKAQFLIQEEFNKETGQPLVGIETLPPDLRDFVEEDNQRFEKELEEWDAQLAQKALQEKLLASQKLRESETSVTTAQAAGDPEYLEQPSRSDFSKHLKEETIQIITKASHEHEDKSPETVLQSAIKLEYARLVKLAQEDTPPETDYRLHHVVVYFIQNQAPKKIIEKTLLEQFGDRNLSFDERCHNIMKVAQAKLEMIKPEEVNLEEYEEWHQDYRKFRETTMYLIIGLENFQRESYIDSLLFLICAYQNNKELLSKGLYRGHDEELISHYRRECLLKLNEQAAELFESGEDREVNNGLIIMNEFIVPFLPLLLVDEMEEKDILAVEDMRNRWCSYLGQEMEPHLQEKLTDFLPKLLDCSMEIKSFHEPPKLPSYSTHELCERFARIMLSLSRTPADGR
UniProt Q8TE49, sequence (Q8TE49 whole entry): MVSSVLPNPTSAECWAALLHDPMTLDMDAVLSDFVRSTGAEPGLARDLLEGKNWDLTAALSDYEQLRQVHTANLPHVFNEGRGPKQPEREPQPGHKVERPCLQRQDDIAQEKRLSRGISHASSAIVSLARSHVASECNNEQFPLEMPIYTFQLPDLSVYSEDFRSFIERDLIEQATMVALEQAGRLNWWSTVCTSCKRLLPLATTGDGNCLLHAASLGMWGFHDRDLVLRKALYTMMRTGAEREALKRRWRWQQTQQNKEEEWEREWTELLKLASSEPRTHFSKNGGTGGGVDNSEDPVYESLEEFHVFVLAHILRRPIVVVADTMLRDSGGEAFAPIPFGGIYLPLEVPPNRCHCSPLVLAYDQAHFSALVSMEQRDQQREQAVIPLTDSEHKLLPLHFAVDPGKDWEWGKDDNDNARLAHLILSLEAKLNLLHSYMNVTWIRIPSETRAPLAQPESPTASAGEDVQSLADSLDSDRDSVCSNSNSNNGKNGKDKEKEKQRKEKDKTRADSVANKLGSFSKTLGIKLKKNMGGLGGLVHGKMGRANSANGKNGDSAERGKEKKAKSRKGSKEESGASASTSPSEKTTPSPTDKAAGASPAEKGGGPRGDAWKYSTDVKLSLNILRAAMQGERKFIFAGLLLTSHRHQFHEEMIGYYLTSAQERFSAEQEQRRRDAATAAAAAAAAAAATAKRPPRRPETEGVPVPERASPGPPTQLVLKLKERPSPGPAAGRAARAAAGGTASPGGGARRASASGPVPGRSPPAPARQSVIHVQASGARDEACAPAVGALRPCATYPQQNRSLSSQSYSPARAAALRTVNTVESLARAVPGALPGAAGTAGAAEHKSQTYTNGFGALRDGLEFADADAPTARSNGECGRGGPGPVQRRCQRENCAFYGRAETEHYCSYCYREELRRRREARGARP
UniProt Q96RU2, sequence (Q96RU2 whole entry): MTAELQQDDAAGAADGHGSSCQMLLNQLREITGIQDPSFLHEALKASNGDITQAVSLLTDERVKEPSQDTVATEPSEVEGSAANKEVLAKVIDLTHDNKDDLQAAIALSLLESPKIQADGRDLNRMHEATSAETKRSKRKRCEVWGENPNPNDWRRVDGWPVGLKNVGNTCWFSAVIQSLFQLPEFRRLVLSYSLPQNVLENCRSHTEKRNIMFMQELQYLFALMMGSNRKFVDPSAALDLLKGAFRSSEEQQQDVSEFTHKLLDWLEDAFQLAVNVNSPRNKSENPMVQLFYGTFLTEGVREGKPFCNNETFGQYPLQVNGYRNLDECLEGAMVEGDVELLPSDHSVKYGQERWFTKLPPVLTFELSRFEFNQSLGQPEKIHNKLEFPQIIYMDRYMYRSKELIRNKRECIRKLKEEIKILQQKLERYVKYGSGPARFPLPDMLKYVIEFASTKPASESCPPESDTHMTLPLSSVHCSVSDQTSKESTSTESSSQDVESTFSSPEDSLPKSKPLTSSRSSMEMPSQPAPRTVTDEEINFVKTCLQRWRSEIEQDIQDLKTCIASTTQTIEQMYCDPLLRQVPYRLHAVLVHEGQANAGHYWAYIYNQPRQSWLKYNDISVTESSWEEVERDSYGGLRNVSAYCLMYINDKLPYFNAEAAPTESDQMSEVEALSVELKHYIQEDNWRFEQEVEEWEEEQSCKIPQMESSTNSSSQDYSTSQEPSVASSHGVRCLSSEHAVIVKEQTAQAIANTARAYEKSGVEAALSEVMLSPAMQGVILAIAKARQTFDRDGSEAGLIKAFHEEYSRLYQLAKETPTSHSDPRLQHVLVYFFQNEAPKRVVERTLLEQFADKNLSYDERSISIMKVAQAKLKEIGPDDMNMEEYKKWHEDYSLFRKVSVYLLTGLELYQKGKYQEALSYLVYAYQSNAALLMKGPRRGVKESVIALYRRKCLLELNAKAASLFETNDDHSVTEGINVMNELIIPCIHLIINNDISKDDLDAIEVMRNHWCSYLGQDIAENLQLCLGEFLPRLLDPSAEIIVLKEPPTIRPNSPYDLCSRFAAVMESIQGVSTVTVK
UniProt O15372, sequence (O15372 whole entry): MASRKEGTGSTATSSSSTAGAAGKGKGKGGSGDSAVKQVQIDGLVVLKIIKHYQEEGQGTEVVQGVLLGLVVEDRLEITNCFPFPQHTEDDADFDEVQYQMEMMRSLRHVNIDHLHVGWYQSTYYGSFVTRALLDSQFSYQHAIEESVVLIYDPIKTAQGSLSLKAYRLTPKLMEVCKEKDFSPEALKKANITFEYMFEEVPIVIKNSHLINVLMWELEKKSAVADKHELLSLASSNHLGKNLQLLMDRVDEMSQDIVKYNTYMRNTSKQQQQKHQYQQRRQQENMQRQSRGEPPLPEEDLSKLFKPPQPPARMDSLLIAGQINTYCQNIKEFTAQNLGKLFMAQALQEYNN

Compound in one assay: ClCC(=O)N1CCC(CC#N)C1
The experiment in a line: log2 ratio of Biotin-Ahx-Ub-VS probe labelling (compound/DMSO); higher = less target engagement, active = hit call of the paper (q ≤ 0.05, log2 ratio ≤ -1). As to conditions: compound concentration: 50uM; treatment time: 3 h. The protocol: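 Round 2 competitive ABPP in HEK293T lysate. Purified HTC-D2B compounds were tested at 50 and 200 µM for 3 h, followed by Biotin-Ahx-Ub-VS enrichment and diaPASEF LC-MS/MS. Values are the average log2 ratio (compound/DMSO) from an unpaired t-test (n=3 treated, n=26 DMSO).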
Regarding EIF3H (UniProt O15372), the “log2 ratio of Biotin-Ahx-Ub-VS probe labelling” value (from here on “log2 ratio”) was 0.0416 (inactive).
Still for that read-out and setting: the same measure for MINDY4 (UniProt Q4G0A6): 0.173 (inactive); for UniProt Q8TE49: -0.317 (inactive).
Same read-out and setting: the same measure for ALG13 (UniProt Q9NP73): 0.259 (inactive); for UniProt Q9P2H5: -0.115 (inactive).
Turning to USP15 (UniProt Q9Y4E8), the “log2 ratio” value is -0.281 (inactive).
Take USP25 (UniProt Q9UHP3): the “log2 ratio” value is -0.617 (inactive).
Still for that read-out and setting: the same measure for USP28 (UniProt Q96RU2): -0.0624 (inactive); for USP19 (UniProt O94966): -0.285 (inactive).

The same assay, now with this note: compound concentration: 200uM; treatment time: 3 h.
EIF3H (UniProt O15372): the “log2 ratio” value was 0.0793 (inactive).
On the same count and under the same terms, for MINDY4 (UniProt Q4G0A6) the value was -0.0819 (inactive); for UniProt Q8TE49, -0.54 (inactive); for ALG13 (UniProt Q9NP73), 0.307 (inactive).
The same measure, in the same setting: the same measure for UniProt Q9P2H5: 0.00502 (inactive).
On the same count and under the same terms, the same measure for USP15 (UniProt Q9Y4E8): -0.268 (inactive); for USP25 (UniProt Q9UHP3): -2.11 (active).
For the target USP28 (UniProt Q96RU2), the “log2 ratio” value was -0.291 (inactive).
As to USP19 (UniProt O94966), the “log2 ratio” value is -0.557 (inactive).
